Screen size: about 310,000 compounds; about 2,200 (0.71%) showed an effect of 50% or more. The effect is printed as a negative number. This is one part of a sample in which strong results are shown more often than they occur.
The compounds below were run against human ether-à-go-go-related gene (hERG) potassium channel (human, UniProt Q12809) (assay: primary screen, population patch clamp on CHO cells stably expressing hERG; higher = less effect of the substance).
Chain of human ether-à-go-go-related gene (hERG) potassium channel (Q12809 whole entry, looked up): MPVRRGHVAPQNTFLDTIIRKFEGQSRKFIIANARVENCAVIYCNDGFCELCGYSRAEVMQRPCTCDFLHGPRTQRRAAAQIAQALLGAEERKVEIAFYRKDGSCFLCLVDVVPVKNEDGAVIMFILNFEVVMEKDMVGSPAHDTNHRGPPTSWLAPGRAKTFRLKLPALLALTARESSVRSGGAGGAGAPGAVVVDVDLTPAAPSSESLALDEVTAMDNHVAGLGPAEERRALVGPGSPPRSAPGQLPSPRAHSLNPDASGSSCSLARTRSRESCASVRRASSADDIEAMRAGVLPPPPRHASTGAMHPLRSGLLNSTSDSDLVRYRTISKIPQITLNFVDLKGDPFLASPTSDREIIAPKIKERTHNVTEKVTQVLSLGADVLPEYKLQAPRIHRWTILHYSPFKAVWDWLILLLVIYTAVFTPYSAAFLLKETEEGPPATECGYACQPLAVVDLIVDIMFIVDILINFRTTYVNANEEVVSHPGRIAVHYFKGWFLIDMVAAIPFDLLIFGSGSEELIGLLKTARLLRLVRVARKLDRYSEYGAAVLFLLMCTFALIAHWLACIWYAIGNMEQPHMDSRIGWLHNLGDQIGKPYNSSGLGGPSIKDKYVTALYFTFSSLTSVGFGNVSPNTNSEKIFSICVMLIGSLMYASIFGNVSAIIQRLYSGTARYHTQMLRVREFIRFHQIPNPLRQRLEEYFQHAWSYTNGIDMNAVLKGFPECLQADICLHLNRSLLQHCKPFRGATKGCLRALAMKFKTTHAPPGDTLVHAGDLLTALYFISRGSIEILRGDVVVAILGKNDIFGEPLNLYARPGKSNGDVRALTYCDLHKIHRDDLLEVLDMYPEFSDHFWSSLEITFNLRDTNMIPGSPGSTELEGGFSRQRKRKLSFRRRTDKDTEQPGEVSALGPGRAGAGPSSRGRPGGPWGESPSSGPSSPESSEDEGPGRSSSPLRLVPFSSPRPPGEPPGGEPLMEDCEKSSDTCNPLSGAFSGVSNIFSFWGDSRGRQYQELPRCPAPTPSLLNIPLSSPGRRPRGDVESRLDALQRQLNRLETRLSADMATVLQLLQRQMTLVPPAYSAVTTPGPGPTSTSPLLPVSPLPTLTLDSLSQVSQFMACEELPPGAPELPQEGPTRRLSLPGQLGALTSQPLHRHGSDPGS

| Compound | hERG current change (%, negative = inhibition) at 1uM [%] |
| --- | --- |
| COc1ccc2[nH]c(CN3CCN(CC=C(C)C)C(CCO)C3)c(C)c2c1 (stereo not drawn) | 10.7 |
| O=C(Nc1ccnn1C1CCN(C2CCCC2)CC1)c1ccccc1 | 13.3 |
| COc1cc2nc(CN3CCOCC3)n(CC(=O)NCC(F)(F)F)c(=O)c2cc1OC | 11.5 |
| COc1ccc2nc(C)cc(Nc3ccc(N4CCOCC4)cc3)c2c1.Cl | -25.1 |
| O=c1[nH]c(CN2CC=C(c3ccccc3)CC2)nc2scc(-c3cccs3)c12 | 14.1 |
| N#Cc1cccc(Nc2c3c(nc4ccccc24)CCCC3)c1 | -60.5 |
| Cc1ccccc1OCCN1CCC(Cc2ccccc2)CC1.O=C(O)C(=O)O | -10 |
| CC1(C)Cc2c(cnn2-c2ccccc2)C(NC(=O)CCc2ccc(=O)[nH]n2)C1 (stereo not drawn) | 8.83 |
| O=C(Nc1ccc(-c2csc(Nc3ccccc3)n2)cc1)c1cc([N+](=O)[O-])cc(C(F)(F)F)c1 | 4.72 |
| O=C(Nc1nc(-c2ccccn2)cs1)c1ccc(F)c(S(=O)(=O)N2CCOCC2)c1 | 5.44 |
| Cc1ccc(Cn2c(SCCN3CCOCC3)nc3c2c(=O)n(C)c(=O)n3C)cc1 | -6.9 |
| CCC1CCC(N2CCN(c3ccc(F)cc3)CC2)CC1 (stereo not drawn) | -2.92 |
| Cl.O=C(c1ccc(Cl)cc1)N1CCN(CCc2ccccn2)CC1 | -53.7 |
| O=C(CN1CCN(C(C(=O)Nc2ccc(F)cc2)c2ccccc2)CC1)NC1CC1 (stereo not drawn) | -2.24 |
| CCCC(=O)N1CCN(c2ccc(NC(=O)c3ccc(N4CCCC4)c([N+](=O)[O-])c3)cc2Cl)CC1 | -8.46 |
| CCCCN(CCCC)CC(O)COc1ccccc1C(=O)Nc1ccccc1 (stereo not drawn) | -55 |
| Cn1c(CCNC(=O)c2ccccc2F)nnc1SCc1nc2ccccc2c(=O)[nH]1 | 11.4 |
| CCCCn1c2c(c(=N)c3c1CCC3)CCC2.I | 5.32 |
| CCCCN(C)CCN1C(=O)C2C(C(=O)Nc3ccc(Cl)cc3)C3C=CC2(O3)C1C(=O)NC1CCCCC1 (stereo not drawn) | -60.5 |
| c1csc(-c2nc(N3CCOCC3)c3ccccc3n2)c1 | 5.11 |
| COc1cccc(NC(=O)Nc2nnc(CC(=O)Nc3ccccc3)s2)c1 | 6.56 |
| CCOC(=O)C1(CCOc2ccccc2)CCN(Cc2cc(OC)ccc2OC)CC1 | -60.1 |

| Compound | hERG current change (%, negative = inhibition) at 1uM [%] |
| --- | --- |
| C#CCSc1nc(N)c2c(n1)OC(N)=C(C#N)C2c1cccnc1 (stereo not drawn) | 4.59 |
| Cc1c(Cl)cccc1Nc1nc(N)nc(CSC(=S)N2CCOCC2)n1 | 8.31 |
| COc1ccc(Nc2nc(N3CCCC3)c3ccccc3n2)cc1.Cl | -15 |
| COC(=O)c1[nH]c2ccc(Br)cc2c1NC(=O)CN1CCN(C2CCCCC2)CC1 | -85.1 |
| O=C(CSc1nnc(-c2cccnc2)n1-c1ccccc1)Nc1ccccc1 | -44.9 |
| Cc1cccc(NC(=O)NC2(C(=O)NCc3ccco3)CCCCC2)c1 | 2.75 |
| COC(=O)c1ccccc1NC(=O)CN1CCN(C23CC4CC(CC(C4)C2)C3)CC1 | -75 |
| COc1ccc(-c2cc(C)no2)cc1S(=O)(=O)N(C)c1cccc(C)c1 | -62.5 |
| Cc1ccc(-c2nnc3n2CCCCC3)cc1 | 0.609 |
| Fc1cccc(C2NC(=S)NC3=C2N2CCC3CC2)c1 (stereo not drawn) | 1.79 |
| Cc1oc(-c2ccccc2F)nc1CN1CCC(C(=O)NCCC2=CCCCC2)CC1 | -51.1 |
| COc1cccc(NC(=O)CN(C)C(=O)c2ccccc2Sc2ccccc2C#N)c1 | 8.02 |
| COc1cc(C(=O)NC2CCN(Cc3ccccc3)CC2)cc(Cl)c1OC | -1.24 |
| COc1ccc(Nc2nc3ccccc3n2C)cc1 | 13.1 |
| CN1CCN(Cc2nc(N)nc(Nc3ccc4c(c3)OCCO4)n2)CC1 | 3.07 |
| Fc1ccc(N/N=C/c2ccc(N3CCOCC3)cc2)c(F)c1 | 9.29 |
| COc1ccc(CNC(=O)CSc2n[nH]c(N)n2)cc1OC | -73.4 |
| CCN(C(=O)COC(=O)CNC(=O)c1ccc(F)cc1)C1CCS(=O)(=O)C1 (stereo not drawn) | 9.62 |
| COc1ccc(S(=O)(=O)Nc2ccc(Cc3ccncc3)cc2)cc1OC | 7.28 |
| Cc1c(CC(=O)N[C@@H](C)C(=O)O)c(=O)oc2cc3occ(-c4ccccc4)c3cc12 | 18.2 |
| O=C(/C=C/c1ccc(Cl)cc1)N1CCN(c2ccc([N+](=O)[O-])c(N3CCOCC3)c2)CC1 | -11.1 |
| CCC(C)(C(=O)NC1CCCCC1)N(CC1CCCO1)C(=O)CNC(=O)c1ccccc1 (stereo not drawn) | 9.5 |

| Compound | hERG current change (%, negative = inhibition) at 1uM [%] |
| --- | --- |
| CC(C)Oc1ccc(N2CC(C(=O)Nc3ccc(N4CCOCC4)cc3)CC2=O)cc1 (stereo not drawn) | 24.6 |
| CC(=O)c1ccccc1NC(=O)COC(=O)c1ccc2c(c1)nc(C)n2-c1ccccc1 | 20.6 |
| COc1ccc(CN2CCC(C(=O)N3CCN(c4ccccc4F)CC3)CC2)cc1OC | 3.9 |
| Cc1ccccc1N(C(=O)Cc1cccs1)C(C(=O)NC1CCCCC1)c1cn(C)nc1C (stereo not drawn) | -0.242 |
| CSc1ccccc1C(=O)N1CCN(S(=O)(=O)c2sc(C(=O)O)c(C)c2C(=O)O)CC1 | 0.019 |
| CCCCSc1nnc(-c2ccc(NC(=O)CCc3ccccc3)cc2)n1C | 19.5 |
| CCCCn1c(O)c(C(=O)/C=C/c2ccc3c(c2)OCO3)c(=O)[nH]c1=O | 11.9 |
| Cc1ccc2cc(CN(CCN3CCCC3)C(=O)Nc3ccc(F)cc3)c(=O)[nH]c2c1C | -8.93 |
| CCOC(=O)C1(CCOc2ccccc2)CCN(Cc2cc(OC)c3c(c2)OCO3)CC1 | -7.24 |
| O=C(C1CCN(CCCc2ccccc2)CC1)N(CCc1ccccc1)Cc1ccccc1.O=C(O)C(=O)O | -75 |
| O=[N+]([O-])c1cccc2ccc(/C=C/c3ccc(Cl)cc3)nc12 | 1.88 |
| CCOC(=O)c1ccc(NC(=S)N(CCCN2CCCCC2)Cc2ccco2)cc1 | -71.3 |
| Cl.c1ccc(CCCN2CCN(CCOC(c3ccccc3)c3ccccc3)CC2)cc1 | -41.9 |
| CCOc1ccc(OCCN2CCCCC2)cc1.O=C(O)C(=O)O | -4.9 |
| COc1ccc(CNS(=O)(=O)c2ccc3c(c2)CC(C)N3C(=O)C2CC2)cc1 (stereo not drawn) | 15.1 |
| COc1ccccc1C(=O)N/C(=C\c1cn(C)c2ccccc12)C(=O)NCCCn1ccnc1 | 12.2 |
| CC1CCCCN1C(=O)CN1CCC(c2nc3ccc(Cl)cc3[nH]2)CC1 (stereo not drawn) | 1.51 |
| COCCNc1c(-c2cc3ccc(C)c(C)c3[nH]c2=O)nc2ccccn12 | -77 |
| Cc1ccc(S(=O)(=O)N(C)C)cc1NC(=O)COC(=O)C1CCN(S(=O)(=O)c2cccs2)CC1 | -58.4 |
| O=C(CN1C(=O)NC2(CCCC2)C1=O)Nc1ccc(Cl)c(C(F)(F)F)c1 | 9.87 |
| Cc1ccc(OCC(O)CNCc2ccc(F)cc2)cc1 (stereo not drawn) | -14.2 |
| Cc1ccc(CN2CCN(Cc3cccc4c3OCO4)CC2CCO)cc1 (stereo not drawn) | -16.1 |

| Compound | hERG current change (%, negative = inhibition) at 1uM [%] |
| --- | --- |
| COc1ccc(CCNC(=O)c2[nH]c(C)c(C(C)=O)c2C)cc1 | 10.9 |
| COc1cccc(CN2CC(C(=O)N3CCCCCCC3)CCC2=O)c1 (stereo not drawn) | 9.63 |
| CS(=O)(=O)c1ccc(S(=O)(=O)N2CCC(CO)(CCCc3ccccc3)CC2)cc1 | 4.47 |
| COc1cccc(CN(C)CC(=O)NCc2ccccc2Cl)c1 | 14.6 |
| CC(C)(C)c1ccc(CN2C(=O)c3ccccc3S2(=O)=O)cc1 | 15.7 |
| Cc1ccc(C(=O)N/C(=C/c2ccc(-c3cccc([N+](=O)[O-])c3)o2)C(=O)NC(C)C)cc1 | 10.1 |
| CCCCN1C(=O)C(=O)N(CC(=O)NC2CCCc3ccccc32)C1=O (stereo not drawn) | 8.35 |
| CC1CN(C)C(C)C/C1=N\Oc1ccc([N+](=O)[O-])cc1.Cl (stereo not drawn) | -84.5 |
| CC(C)(C)OC(=O)NC(CNCc1ccccc1)Cc1ccccc1 (stereo not drawn) | 3.93 |
| Cc1cccc2cc(CN(Cc3ccc(F)cc3)C(=O)N3CCOCC3)c(=O)[nH]c12 | 1.19 |
| C=CCOc1cccc(C(=O)N2CCC(CCC(=O)NC3CC3)CC2)c1 | 12.6 |
| CCOC(=O)C(CC)Sc1ccc2nnc(CCNS(=O)(=O)c3ccccc3)n2n1 (stereo not drawn) | 3.33 |
| CN1CCN(CCCNC(=O)c2ccc(CSCc3cccc(Cl)c3)o2)CC1 | 1.54 |
| CCN(C(=S)Nc1ccc(OC(F)F)cc1)C1CCCCC1 | -1.82 |
| Cc1ncc(S(=O)(=O)c2ccccc2)c(-c2ccccc2Cl)n1 | 2.7 |
| CCN(C(=O)CSc1nc2ccccc2c(=O)n1-c1ccc(C)cc1)C1CCS(=O)(=O)C1 (stereo not drawn) | 1.16 |
| CC1=C(C(N)=O)C(c2ccc(Br)cc2)n2nc(CCCO)nc2N1 (stereo not drawn) | 13.1 |
| O=c1c2ccccc2[nH]c(=S)n1CCCN1CCC(Cc2ccccc2)CC1 | -52 |
| CCCC(C(=O)OCC)P(=O)(c1ccccc1)c1ccccc1 (stereo not drawn) | -0.896 |
| CC1(C)Cc2c(cnn2-c2ccc(F)cc2)C(NC(=O)c2ccoc2)C1 (stereo not drawn) | -95.7 |
| CCOC(=O)c1c(NC(=S)Nc2ccccc2)sc2c1CCN(C)C2 | -62.8 |
